Experimental data published in PubChem BioAssay (Tox21).
Values without a mark were called inactive. Inconclusive results are not listed. Where a call stands in place of a potency, no number is given. Activity calls are given as the source filed them. Unless noted, calls come from the whole dose curve.

Experiments:
[1] = Nuclear factor erythroid 2-related factor 2/antioxidant responsive element (Nrf2/ARE) small molecule agonists: qHTS cell viability counter screen in human keratinocytes (AID 1919968; active = well fitted curve in the direction sought with a large enough effect in the repeat runs; an effect the other way counts as inactive or inconclusive; note: nearly all actives have a fitted effect of over 55% in size)
Outline: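 Measured as CellTiter-Fluor fluorescence, this readout tracks cytotoxicity in the same wells as the ARE-luciferase screen. HaCaT reporter cells (1,500/well) received compounds after a 5 h pre-incubation and were exposed for 23 h.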

[2] = target: Gonadotropin-releasing hormone receptor (Homo sapiens) (UniProt P30968); assay: Human gonadotropin-releasing hormone receptor (GnRHR) small molecule agonists, calcium flux assay in GnRHR-HEK293 cells (AID 1920063); note: nearly all actives have a fitted effect of over 35% in size
Outline: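 Fluorescence kinetics (480 nm excitation, 540 nm emission; 3 min, 1 s steps) report calcium mobilisation in human GnRHR-HEK293 cells in agonist mode. Dye incubation: 1 h, 37 C.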

[3] = target: KiSS-1 receptor (Homo sapiens) (UniProt Q969F8); assay: Human kisspeptin (KISS1R) small molecule agonists, calcium flux assay in KISS1R-HEK293 cells (AID 1920064; active = well fitted curve in the direction sought with a large enough effect in the repeat runs; an effect the other way counts as inactive or inconclusive)
Outline: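 Measures KISS1R agonism through calcium-sensitive dye fluorescence in stably transfected HEK293 cells, read for 3 min after pin-tool compound delivery; 15-point titrations in triplicate.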

[4] = G protein-coupled receptor (GPCR) small molecule agonists, calcium flux assay: HEK293 wild type cell line counter screen (AID 1920065)
Outline: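 Readout: fluorescence at 480 nm excitation/540 nm emission, sampled at 1 s intervals for 3 min. Cells had been cultured 18 h, then dye-loaded 1 h at 37 C before compound or ATP addition.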

[5] = p53 small molecule agonists, cell-based qHTS assay with human liver microsomes (AID 1963577);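 note: p53 response element beta-lactamase reporter cells with liver microsomes plus NADPH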
Outline: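 With metabolic activation: human liver microsomes (0.5 mg/mL final) plus NADPH (0.5 mg/mL final) added alongside compounds to p53RE-bla cells; 16 h 37 C exposure; beta-lactamase read by LiveBLAzer fluorescence.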

[6] = p53 small molecule agonists, cell-based qHTS assay with rat liver microsomes (AID 1963578)
Outline: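 Metabolic activation by rat liver microsomes and NADPH, each 0.5 mg/mL final, added right after compounds to p53RE-bla reporter cells (4,000/well, plated 5 h earlier). 16 h at 37 C, then LiveBLAzer substrate for 2 h at room temperature in the dark; fluorescence read-out.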

[7] = p53 small molecule agonists, cell-based qHTS assay with human liver microsomes: qHTS cell viability counter screen (AID 1963579); note: nearly all actives have a fitted effect of over 45% in size; note: potency is the fitted concentration of half-maximal effect
Outline: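 Metabolic activation used human liver microsomes and NADPH, both 0.5 mg/mL final, over 16 hours at 37 C on p53RE-bla cells (4,000/well). Cytotoxicity measured by CellTiter-Glo luminescence, 30 min at room temperature.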

[8] = p53 small molecule agonists, cell-based qHTS assay: qHTS cell viability counter screen (AID 1963581); note: nearly all actives have a fitted effect of over 45% in size
Outline: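 In the same plates used for the p53 bla reporter, HCT-116 cells given compounds for 16 h at 37 C received CellTiter-Glo; luminescence was recorded 30 min later at room temperature.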

[9] = p53 small molecule agonists, cell-based qHTS assay (AID 1963582; active = well fitted activation curve with a large enough effect in the signal ratio in the repeat runs, not every such curve was filed as active; the % refers to the signal ratio)
Outline: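 Compounds are pin-transferred in DMSO onto p53RE-bla cells and incubated 16 h at 37 C. The B/G FRET beta-lactamase substrate is then applied for 2 h at RT and fluorescence recorded.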

[10] = target: 5-hydroxytryptamine receptor 2A (Homo sapiens) (UniProt P28223); assay: 5-hydroxytryptamine receptor 2A (HTR2A) small molecule antagonists, cell-based qHTS assay (AID 1963586); note: nearly all actives have a fitted effect of over 45% in size
Outline: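 Antagonist-mode intracellular calcium assay: DOI (4 nM) added after 5 min compound pre-incubation at room temperature to dye-loaded HTR2A-CHO cells. Fluorescence followed for 3 min, sampled every second.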

[11] = target: 5-hydroxytryptamine receptor 2A (Homo sapiens) (UniProt P28223); assay: 5-hydroxytryptamine receptor 2A (HTR2A) small molecule agonists, cell-based qHTS assay (AID 1963587); note: nearly all actives have a fitted effect of over 30% in size
Outline: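 CHO cells stably expressing human HTR2A, plated 18 h, loaded with calcium dye 1 h at 37 C. Agonist mode: compounds added and intracellular calcium fluorescence recorded kinetically for 2 min at 1 sec intervals.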

[12] = target: Muscarinic acetylcholine receptor M1 (Homo sapiens) (UniProt P11229); assay: Cholinergic receptor muscarinic 1 (CHRM1) small molecule antagonists, cell-based qHTS assay (AID 1963588); note: nearly all actives have a fitted effect of over 40% in size
Outline: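 CHRM1-CHO calcium-flux assay, antagonist mode. Cells were seeded 18 h, dye-loaded 1 h at 37 C and given compound for 5 min at RT, then acetylcholine was added at 50nM. FDSS fluorescence was read 3 min; 15 concentrations, three runs.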

[13] = target: Muscarinic acetylcholine receptor M1 (Homo sapiens) (UniProt P11229); assay: Cholinergic receptor muscarinic 1 (CHRM1) small molecule agonists, cell-based qHTS assay (AID 1963589); note: nearly all actives have a fitted effect of over 35% in size
Outline: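 Each compound was tested at 15 concentrations across three independent runs on dye-loaded CHO cells stably expressing human CHRM1, reading intracellular calcium fluorescence kinetically at 1 sec intervals.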

[14] = cAMP Responsive Elements (CRE) small molecule agonists, cell-based qHTS assay (AID 1963590)
Outline: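 Cell line: CRE-bla HEK 293T; medium DMEM/10% dialyzed FBS/0.1 mM NEAA/1 mM pyruvate/25 mM HEPES; 3 h compound exposure; beta-lactamase FRET readout after 2 h substrate loading at RT.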

[15] = cAMP Responsive Elements (CRE) small molecule antagonists, cell-based qHTS assay (AID 1963591; active = well fitted inhibition curve with a large enough effect in the signal ratio in the repeat runs, not every such curve was filed as active; the % refers to the signal ratio)
Outline: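 Inhibition of NKH477-driven (0.25 uM final) CRE-beta-lactamase signal in HEK293T cells, 3 h compound exposure at 37 °C, detected by FRET substrate fluorescence.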

[16] = target: Beta-2 adrenergic receptor (Homo sapiens) (UniProt P07550); assay: Adrenergic beta2 receptor (ADRB2) small molecule antagonists, cell-based qHTS assay (AID 1963592); note: series mostly up to about 92 µM; nearly all actives have a fitted effect of over 50% in size
Outline: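 Cells (CHO, stable ADRB2 overexpression) incubated 18-20hr at 37C; compounds added from DMSO; agonist mix (1nM isoproterenol, 100uM IBMX, 25uM Ro-20-1724) added; 0.5hr RT; d2-cAMP and anti-cAMP-cryptate added; 1hr RT; 665/615 nm read.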

[17] = target: D(2) dopamine receptor (Homo sapiens) (UniProt P14416); assay: Dopamine D2 receptor (DRD2) small molecule agonists, cell-based qHTS assay (AID 1963594); note: nearly all actives have a fitted effect of over 35% in size
Outline: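 HEK293 cells stably expressing human DRD2, pre-treated with PDE inhibitor Ro20-1724 (0.1 mM final) and compound 10 min at room temperature, then stimulated with NKH477 (200nM […]) for 30 min. cAMP read by HTRF (665/620 nm).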

[18] = target: Beta-2 adrenergic receptor (Homo sapiens) (UniProt P07550); assay: Adrenergic beta2 receptor (ADRB2) small molecule agonists, cell-based qHTS assay (AID 1963593);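 note: CHO cells stably overexpressing human ADRB2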
Outline: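 CHO cells stably over-expressing ADRB2 were plated overnight at 37C, then dosed with compounds plus a stimulation mix containing 100uM IBMX and 25uM Ro-20-1724 for 0.5hr at room temperature. cAMP was measured by HTRF competition, 1hr.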

[19] = target: D(2) dopamine receptor (Homo sapiens) (UniProt P14416); assay: Dopamine D2 receptor (DRD2) small molecule antagonists, cell-based qHTS assay (AID 1963595; active = well fitted inhibition curve with a large enough effect in the signal ratio in the repeat runs, with a control signal flat; the % refers to the signal ratio)
Outline: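 Stable D2 receptor HEK293 line, 24 h after seeding. Compound preincubated 10 min, then quinpirole (12 nM) with forskolin analogue NKH477 (200 nM), 30 min, room temperature. Detection by time-resolved FRET of cAMP.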

[20] = p53 small molecule agonists, cell-based qHTS assay with rat liver microsomes: qHTS cell viability counter screen (AID 1963580); note: nearly all actives have a fitted effect of over 45% in size
Outline: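 p53RE-bla HCT-116 cells were exposed 16 h at 37 C to compounds with rat liver microsomes (0.5 mg/mL) and NADPH (0.5 mg/mL). Viability was measured in the same wells as ATP content by CellTiter-Glo luminescence.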

Sequence of D(2) dopamine receptor (Homo sapiens) (P14416 whole entry, looked up): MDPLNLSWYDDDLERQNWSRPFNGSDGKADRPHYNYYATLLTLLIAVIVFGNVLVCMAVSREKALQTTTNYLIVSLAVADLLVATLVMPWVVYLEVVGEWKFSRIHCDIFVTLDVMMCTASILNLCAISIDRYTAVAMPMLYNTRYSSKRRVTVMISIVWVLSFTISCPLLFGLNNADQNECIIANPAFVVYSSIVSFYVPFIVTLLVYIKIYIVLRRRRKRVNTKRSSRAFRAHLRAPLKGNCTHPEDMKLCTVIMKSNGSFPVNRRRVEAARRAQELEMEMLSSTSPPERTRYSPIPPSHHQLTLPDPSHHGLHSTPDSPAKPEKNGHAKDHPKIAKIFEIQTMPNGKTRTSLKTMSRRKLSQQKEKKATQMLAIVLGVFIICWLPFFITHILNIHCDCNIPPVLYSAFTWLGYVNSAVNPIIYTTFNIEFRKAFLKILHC
Sequence of Beta-2 adrenergic receptor (Homo sapiens) (P07550 whole entry, looked up): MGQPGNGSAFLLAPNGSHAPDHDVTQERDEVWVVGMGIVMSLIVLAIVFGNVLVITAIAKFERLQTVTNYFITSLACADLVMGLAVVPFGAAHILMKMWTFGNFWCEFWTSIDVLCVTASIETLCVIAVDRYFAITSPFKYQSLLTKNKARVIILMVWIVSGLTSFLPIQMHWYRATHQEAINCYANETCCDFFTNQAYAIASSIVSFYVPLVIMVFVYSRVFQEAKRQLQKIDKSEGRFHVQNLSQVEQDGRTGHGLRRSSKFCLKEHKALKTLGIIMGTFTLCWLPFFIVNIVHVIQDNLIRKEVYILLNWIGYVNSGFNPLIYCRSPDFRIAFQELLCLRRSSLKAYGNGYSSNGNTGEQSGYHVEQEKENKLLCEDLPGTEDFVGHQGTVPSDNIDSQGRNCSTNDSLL
Sequence of 5-hydroxytryptamine receptor 2A (Homo sapiens) (P28223 whole entry, looked up): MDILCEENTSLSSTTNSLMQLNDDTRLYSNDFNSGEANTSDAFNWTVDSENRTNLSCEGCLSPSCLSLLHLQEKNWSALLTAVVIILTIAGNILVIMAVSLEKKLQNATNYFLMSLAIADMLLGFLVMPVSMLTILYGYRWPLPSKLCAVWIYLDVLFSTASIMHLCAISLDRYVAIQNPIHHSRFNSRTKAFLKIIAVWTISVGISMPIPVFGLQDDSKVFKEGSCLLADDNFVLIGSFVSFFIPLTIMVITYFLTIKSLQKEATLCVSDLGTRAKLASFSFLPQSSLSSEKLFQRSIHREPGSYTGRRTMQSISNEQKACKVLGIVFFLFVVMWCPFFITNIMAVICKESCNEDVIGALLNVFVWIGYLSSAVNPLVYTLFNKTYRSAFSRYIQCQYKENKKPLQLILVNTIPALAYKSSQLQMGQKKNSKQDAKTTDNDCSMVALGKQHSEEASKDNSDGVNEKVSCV
Sequence of Gonadotropin-releasing hormone receptor (Homo sapiens) (P30968 whole entry, looked up): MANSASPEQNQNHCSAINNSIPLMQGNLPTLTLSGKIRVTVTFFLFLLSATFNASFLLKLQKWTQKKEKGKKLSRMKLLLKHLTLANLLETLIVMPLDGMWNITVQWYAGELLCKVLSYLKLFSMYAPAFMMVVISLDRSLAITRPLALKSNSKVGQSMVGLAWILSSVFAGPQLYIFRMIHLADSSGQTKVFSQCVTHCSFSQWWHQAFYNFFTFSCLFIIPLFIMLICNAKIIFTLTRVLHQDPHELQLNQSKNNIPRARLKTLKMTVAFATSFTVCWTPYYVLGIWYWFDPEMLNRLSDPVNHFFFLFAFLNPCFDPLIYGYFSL
Sequence of KiSS-1 receptor (Homo sapiens) (Q969F8 whole entry, looked up): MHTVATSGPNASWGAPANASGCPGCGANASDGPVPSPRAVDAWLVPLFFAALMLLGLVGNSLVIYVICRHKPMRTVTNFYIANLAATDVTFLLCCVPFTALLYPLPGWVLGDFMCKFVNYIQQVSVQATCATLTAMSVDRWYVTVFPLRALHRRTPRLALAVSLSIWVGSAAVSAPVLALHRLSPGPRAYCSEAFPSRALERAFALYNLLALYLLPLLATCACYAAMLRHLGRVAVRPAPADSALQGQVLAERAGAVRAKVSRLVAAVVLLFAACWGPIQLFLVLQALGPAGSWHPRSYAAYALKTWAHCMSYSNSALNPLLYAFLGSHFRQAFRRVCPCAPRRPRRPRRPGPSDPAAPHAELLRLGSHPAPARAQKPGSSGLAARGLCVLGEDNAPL
Sequence of Muscarinic acetylcholine receptor M1 (Homo sapiens) (P11229 whole entry, looked up): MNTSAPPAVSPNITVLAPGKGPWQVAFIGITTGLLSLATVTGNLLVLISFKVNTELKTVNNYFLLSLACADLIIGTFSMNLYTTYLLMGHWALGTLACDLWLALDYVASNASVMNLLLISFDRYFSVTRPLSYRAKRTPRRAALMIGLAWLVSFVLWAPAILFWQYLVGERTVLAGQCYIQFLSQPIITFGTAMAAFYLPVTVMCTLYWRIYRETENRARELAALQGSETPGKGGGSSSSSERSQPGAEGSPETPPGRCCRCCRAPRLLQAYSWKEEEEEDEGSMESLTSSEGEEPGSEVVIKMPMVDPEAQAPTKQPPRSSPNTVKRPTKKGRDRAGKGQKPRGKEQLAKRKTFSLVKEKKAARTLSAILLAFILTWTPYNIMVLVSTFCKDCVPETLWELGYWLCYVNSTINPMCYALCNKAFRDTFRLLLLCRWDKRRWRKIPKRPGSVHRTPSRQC

Row | SMILES | Potency [1] | Potency [2] | Potency [3] | Potency [4] | Potency [5] | Potency [6] | Potency [7] | Potency [8] | Potency [9] | Potency [10] | Potency [11] | Potency [12] | Potency [13] | Potency [14] | Potency [15] | Potency [16] | Potency [17] | Potency [18] | Potency [19] | Potency [20]
1 | C1CCC2=NCCCN2CC1 | inactive | inactive | inactive | inactive | inactive | inactive | inactive | inactive | inactive | inactive | inactive | inactive | inactive | inactive | inactive | inactive | inactive | – | – | –
2 | O=C1CCCCCCCCCCCCCCO1 | inactive | inactive | inactive | inactive | inactive | inactive | inactive | inactive | inactive | inactive | inactive | inactive | inactive | inactive | inactive | inactive | inactive | – | – | –
3 | CCCCOC(=O)CO | inactive | inactive | inactive | inactive | inactive | inactive | inactive | inactive | inactive | inactive | inactive | inactive | – | inactive | inactive | inactive | inactive | inactive | inactive | –
4 | Cc1c[nH]c(=O)[nH]c1=O | inactive | inactive | inactive | inactive | inactive | inactive | – | inactive | inactive | inactive | inactive | inactive | inactive | inactive | inactive | inactive | inactive | inactive | inactive | inactive
5 | O=C(O)C(=O)Cc1ccccc1 | inactive | inactive | inactive | inactive | inactive | inactive | – | inactive | inactive | inactive | inactive | inactive | inactive | inactive | – | inactive | inactive | inactive | inactive | inactive
6 | CCOc1ccc(NC(C)=O)cc1N | inactive | inactive | inactive | inactive | inactive | inactive | – | inactive | inactive | – | – | inactive | – | inactive | inactive | inactive | inactive | – | inactive | inactive
7 | O=C(/C=C/c1ccccc1)OCCc1ccccc1 | inactive | inactive | inactive | inactive | inactive | inactive | inactive | inactive | inactive | inactive | inactive | – | inactive | inactive | inactive | – | inactive | – | – | –
8 | CCCCOC(=O)CC#N | inactive | inactive | inactive | inactive | inactive | inactive | 17 µM (active) | inactive | inactive | – | inactive | inactive | inactive | inactive | – | inactive | inactive | inactive | inactive | –
